Data from PubChem BioAssay (NCI).
About 83,000 compounds went through this panel and 20% of them were active in at least one assay; those are over-represented in the sample as a whole.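 48-hour exposure, single concentration, 96-well plates; percent growth endpoint where 0 means no net growth. Active: below 10.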 Activity calls are given as the source filed them.

Assays:
Assay in all cases: NCI-60 one-dose screen, 48 h (100 = growth as untreated, 0 = no growth, -100 = all killed)
Details in all cases: 10 µM unless noted
NCI-H23 lung = test system: NCI-H23 lung
NCI-H226 lung = test system: NCI-H226 lung
NCI-H322M lung = test system: NCI-H322M lung
HOP-62 NSCLC = test system: HOP-62 NSCLC
NCI-H460 lung = test system: NCI-H460 lung
HOP-92 NSCLC = test system: HOP-92 NSCLC
NCI-H522 lung = test system: NCI-H522 lung
A549/ATCC NSCLC = test system: A549/ATCC NSCLC
786-0 renal = test system: 786-0 renal
COLO 205 colon = test system: COLO 205 colon
DU-145 prostate = test system: DU-145 prostate
K-562 leukemia = test system: K-562 leukemia
MALME-3M melanoma = test system: MALME-3M melanoma
MDA-MB-231 breast = test system: MDA-MB-231 breast
RXF 393 renal = test system: RXF 393 renal
SF-268 CNS = test system: SF-268 CNS
SF-295 CNS = test system: SF-295 CNS
SF-539 CNS = test system: SF-539 CNS
UACC-257 melanoma = test system: UACC-257 melanoma
M14 melanoma = test system: M14 melanoma

Measured: growth

O=c1[nH]ccc2c(S(=O)(=O)N3CCCNCC3)cccc12
inactive: NCI-H23 lung 78.5% | NCI-H226 lung 81.7% | NCI-H322M lung 29.6% | HOP-62 NSCLC 68.8% | NCI-H460 lung 95.3% | HOP-92 NSCLC 30% | NCI-H522 lung 17.3% | A549/ATCC NSCLC 81.3% | 786-0 renal 54% | COLO 205 colon 112% | DU-145 prostate 62.2% | K-562 leukemia 104% | MALME-3M melanoma 82.2% | MDA-MB-231 breast 87.3% | RXF 393 renal 57.8% | SF-268 CNS 54.3% | SF-295 CNS 74.5% | SF-539 CNS 76.5% | UACC-257 melanoma 99.1% | M14 melanoma 88.3%

COc1ncc(-c2ccc3nccc(-c4ccnnc4)c3c2)cc1NS(=O)(=O)c1ccc(F)cc1F
inactive: DU-145 prostate 10.8%
active: NCI-H23 lung 3.23% | NCI-H226 lung -4.7% | NCI-H322M lung -31.1% | HOP-62 NSCLC -14.1% | NCI-H460 lung 5.35% | HOP-92 NSCLC -1.41% | NCI-H522 lung -44% | A549/ATCC NSCLC -61.6% | 786-0 renal 4.21% | COLO 205 colon -83.2% | K-562 leukemia 3.76% | MALME-3M melanoma -34.2% | MDA-MB-231 breast 5.98% | RXF 393 renal -58.5% | SF-268 CNS 6.46% | SF-295 CNS -27.3% | SF-539 CNS -47.2% | UACC-257 melanoma -36.2% | M14 melanoma -7.62%

CCN(CC)CCN1C(=O)c2cccc3c(-c4ccc5c(c4)ncn5C4CCCCC4)ccc(c23)C1=O
inactive: NCI-H23 lung 20.2% | NCI-H322M lung 43.2% | NCI-H522 lung 21.3% | A549/ATCC NSCLC 18.8% | DU-145 prostate 28.4% | MDA-MB-231 breast 11.8% | SF-268 CNS 39.9%
active: NCI-H226 lung -29.9% | HOP-62 NSCLC 8.72% | NCI-H460 lung -30.9% | HOP-92 NSCLC -7.68% | 786-0 renal -46.1% | COLO 205 colon -20.4% | K-562 leukemia -14.2% | MALME-3M melanoma -74.5% | RXF 393 renal -11.4% | SF-295 CNS -41.7% | SF-539 CNS -76.2% | UACC-257 melanoma -15% | M14 melanoma -62.8%

COc1cc(Nc2c(C#N)cnc3cc(OCCCN4CCN(C)CC4)c(OC)cc23)c(Cl)cc1Cl
inactive: NCI-H23 lung 61.5% | NCI-H226 lung 78.4% | NCI-H322M lung 13.3% | HOP-62 NSCLC 61.3% | NCI-H460 lung 38.6% | HOP-92 NSCLC 98% | NCI-H522 lung 14.5% | A549/ATCC NSCLC 36.1% | 786-0 renal 67.7% | DU-145 prostate 46% | K-562 leukemia 22.7% | MDA-MB-231 breast 62.3% | RXF 393 renal 59% | SF-268 CNS 70.5% | SF-295 CNS 83.7% | SF-539 CNS 94.4% | M14 melanoma 13%
active: COLO 205 colon 6.9% | MALME-3M melanoma 1.06% | UACC-257 melanoma -8.01%
